Hit rate of the full screen: of about 260,000 compounds, about 1,500 (0.58%) were called active. Not shown: some 5% with an inconclusive outcome.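 The calls were made as follows: active = inhibition above a set limit at one or more doses, reproduced on every date tested; inconclusive = results disagree between test dates, or hit never tested in dose response; inactive = the rest.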 The list is a sample of the results. Results with a measured potency or affinity are listed apart.
Target: Virion infectivity factor (Human immunodeficiency virus type 1 group M subtype B (isolate BH10)) + Virion infectivity factor (Human immunodeficiency virus type 1 group M subtype B (isolate BRU/LAI)) + Virion infectivity factor (Human immunodeficiency virus type 1 group M subtype B (isolate PCV12)) + Virion infectivity factor (Human immunodeficiency virus type 1 group M subtype B (isolate HXB2)) + DNA dC->dU-editing enzyme APOBEC-3G (Homo sapiens) (UniProt P69720+P69721+P69722+P69723+Q9HC16)
Test: HIV-1 Vif–A3G interaction blockers – biochemical, TR-FRET, GST-Vif 1-94, biotin-A3G peptide, dose response retest, primary screen (AID 1117319);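 also: Vif residues 1-94 fused to GST binding biotinylated APOBEC3G peptide 110-148; 0% = full assay without inhibitor and 100% = GST in place of GST-Vif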
Settings: TR-FRET GST-Vif / biotin-A3G peptide binding; stronger effect = higher value

inhibition, inactive:
CCn1nnnc1NC(=O)c1cc(Cl)c(OC)c(Cl)c1 0.23%
Cc1noc(C(=O)NCC2CCCO2)c1Cl (configuration not stated) 2.96%
COc1ccc(-n2nnc3c(SCC(=O)OCc4ccccc4)ncnc32)cc1 0.84%
C=CCNC(=O)O/N=C/c1csc([N+](=O)[O-])c1 -6.03%
CC(C)(C)c1ccc(C(=O)N/N=C/c2ccc(OCCCF)cc2)cc1 -1.58%
CCOc1ccc(NC2=CC(=O)C(=O)c3ccccc32)cc1 3.36%
CCOc1ccccc1NCN1C(=O)c2ccccc2C1=O -5.06%
O=C(NC(=S)Nc1ccccc1O)c1cccnc1 -2.04%
COc1ccc(NC(=O)c2oc3ccccc3c2C)c(OC)c1 3.61%
COc1ccccc1NC(=O)c1oc2ccccc2c1C -8.43%
Cc1nn(-c2cccc(Cl)c2)nc1C(=O)Nc1cccc(C(=O)NC2CC2)c1 -8.35%
O=[N+]([O-])c1ccc(N=Nc2ccc(O)cc2O)cc1 27.8%
Oc1ccc(N=Nc2ccc3c(c2)OCCO3)c(O)c1 6.46%
Oc1ccc(N=Nc2ccc(Br)cc2)c(O)c1 -5.68%
O=[N+]([O-])c1cccc(N=Nc2ccc(O)cc2O)c1 5.74%
Clc1cccc(CSc2nnc(-c3c[nH]c4ccccc34)o2)c1 -5.82%
Cc1ccc(-c2nc(C#N)c(N3CCCCC3)o2)cc1 -10.2%
CC(=O)N1CCc2ccc(NC(=O)c3c(-c4c(Cl)cccc4Cl)noc3C)cc21 -4.69%
O=[N+]([O-])c1ccc2nc(C3CCCCC3)[nH]c2c1 -11.7%
COc1cccc(C(=O)Nc2ccc3nc(N4CCOCC4)cc(C)c3c2)c1 -4.42%
CN(C)/C=C/C(=O)c1ccc(Br)cc1 -1.28%
O=C(NCCO)C1COc2ccccc2O1 (configuration not stated) -2.17%
O=C(CSc1nnnn1C1CC1)N1CCN(c2ccccc2F)CC1 -1.62%
On1nnc2c3ccccc3c3ccccc3c21 0.98%
O=C(O)C1CCCCN1C(=O)c1ccc(S(=O)(=O)N2CCCCCC2)cc1 (configuration not stated) -3.6%
COc1cc2c(cc1OC)C(=O)CCC2 -1.94%
COc1ccc2c(c1)CCCC(Br)C2=O (configuration not stated) 11.8%
O=C(O)c1cccc2c1C(=O)c1ccc(N3CCN(Cc4ccc5c(c4)OCO5)CC3)cc1S2(=O)=O 1.13%
Cc1cccc2cc(CN(CCCO)C(=O)Nc3ccc(Cl)cc3)c(=O)[nH]c12 13.2%
C/C(=N\NC(=O)c1cc(C2CC2)nc2ccccc12)c1ccc(C)s1 5.05%
Cc1c(N=c2c(=O)c3ccccc3c2=O)c(=O)n(-c2ccccc2)n1C 23.7%
Cc1c(N=C2C=CC(=O)c3ccccc32)c(=O)n(-c2ccccc2)n1C 25%
CC1=CC(=Nc2c(C)n(C)n(-c3ccccc3)c2=O)C=C(C)C1=O 16.9%
CCC(C)C1=CC(=Nc2c(C)n(C)n(-c3ccccc3)c2=O)C=C(C(C)CC)C1=O (configuration not stated) 9.76%
CC(=O)NC1=NN(C(C)=O)C(C)(c2cccs2)S1 (configuration not stated) 2.86%
Cc1cc(=O)oc2cc(NC(=O)c3ccnn3C)ccc12 -5.65%
Cc1ccc(C)c(Cn2nnc3c(=O)[nH]c(C4CCN(S(=O)(=O)c5ccc(S(=O)(=O)NC6CC6)cc5)CC4)nc32)c1 -11.5%
O=C(CN1CCN(S(=O)(=O)c2ccc(Cl)s2)CC1)N1CCOCC1 7.26%
O=C(CN1CCN(S(=O)(=O)c2ccc(Cl)cc2)CC1)NCc1cccs1 0.29%
CC(C)Nc1nc(-c2ccccc2)nnc1-c1ccccc1 -7.57%
O=C(O)/C=C/C(=O)Nc1ccc(SC(F)(F)C(F)(F)C(F)(F)F)cc1 -1.48%
CCN(CC)CCN1C(=O)c2ccccc2NC1c1ccc(F)cc1 (configuration not stated) 1.63%
CCN(CC)CCN1C(=O)c2ccccc2NC1c1ccc(C)cc1 (configuration not stated) 0.09%
CC/C(C)=N/Nc1ccc(S(=O)(=O)N2CCCC2)cc1[N+](=O)[O-] 0.9%
CC1CCCN(C(=O)c2ccc(CNc3c(N4CCCCC4)c(=O)c3=O)cc2)C1 (configuration not stated) 4.47%
CC1CCN(C(=O)c2ccc(CNc3c(N4CCCC4)c(=O)c3=O)cc2)CC1 5.36%
Cn1c(N)c(C(=O)COC(=O)C2CCCC2)c(=O)n(C)c1=O 0.6%
Cn1c(N)c(C(=O)COC(=O)C2CCC(C(C)(C)C)CC2)c(=O)n(C)c1=O (configuration not stated) 15.1%
COc1ccc(S(=O)(=O)N2CCC3(CC2)CC(=O)c2ccccc2O3)cc1OC 5.1%
C=CCN1C(=O)S/C(=C\c2ccc(N3CCOCC3)cc2C)C1=O -1.96%
CCN1C(=O)S/C(=C\c2ccc(N3CCOCC3)cc2C)C1=O 15.3%
Cc1cc(=O)oc2c(CN3CCN(C)CC3)c(O)c(Cl)cc12 -0.71%
COc1ccccc1NC(=S)NN1CCN(C)CC1 -0.89%
Nc1ccc(C(=O)Nc2ccc3nc(-c4cccnc4)[nH]c3c2)cc1 1.2%
O=C(Nc1ccc2ccccc2c1)c1cccnc1 -0.18%
CC/C(=N\NC(=O)CSc1ncccn1)c1ccc2c(c1)OCCO2 4.58%
COc1ccc(-n2c(Cc3cc(=O)[nH]c(=O)[nH]3)nnc2SCC(=O)NC2CCCC2)cc1 2.26%
COc1ccc2cc(CN(Cc3ccco3)C(=S)NCC3CCCO3)c(=O)[nH]c2c1 (configuration not stated) -22.6%
CC(=O)Nc1ccc(S(=O)(=O)N2CCc3ccccc3C2)cc1 21.6%
NS(=O)(=O)c1ccc(N=Nc2c(O)c(C(=O)O)cc3ccccc23)cc1 24.6%
O=C(O)Cc1ccc(N=Cc2c(O)ccc3ccccc23)cc1 5.87%
Cn1cnnc1SCC(=O)Nc1ccccc1C(=O)NC1CCCC1 7.03%
CC(=O)Nc1cccc(C(=O)NCC2(N3CCCCC3)CCCCC2)c1 3.75%
COc1ccc(Oc2ccc(C(F)(F)F)cc2NC(=O)c2ccc(OC)cc2)cc1 -13.5%
CN1CCN(c2ncc(CN3C(=O)c4ccccc4C3=O)s2)CC1 1.36%
Clc1cccc2sc(N3CCCCC3)nc12 0.64%
O=Cc1cnc(N2CCCCC2)s1 -7.46%
Cc1ccccc1N1C(=O)C(Cl)=C(N2CCCCCC2)C1=O 4.9%
CC(=O)c1cnc(N(C)C)s1 -3.71%
CN1CCN(C2=C(Cl)C(=O)N(C3CCCCC3)C2=O)CC1 20.6%
O=C(CN1CCc2ccccc21)NN1CC(=O)N(c2ccccc2)CC1=O 1.28%
CCOC(=O)c1ccc(NCc2ccncc2)cc1 -1.73%
COC(CN1CCc2c(C)nc3c(C#N)cnn3c21)OC 1.49%
CN(C)S(=O)(=O)c1cc(NC(=O)[C@H](Cc2ccccc2)N2C(=O)c3ccccc3C2=O)ccc1Cl 15.5%
Nc1c(C(=O)Nc2ccc(Br)cc2)sc2nc(-c3ccco3)ccc12 4.88%
NC(=O)c1sc2nc(-c3ccco3)ccc2c1N 25.6%
N#Cc1ccc(CSc2nnc(-c3ccccc3)n2Cc2ccco2)cc1 3.24%
Cc1ccc(-c2nnc(SCc3ccc(C#N)cc3)n2Cc2ccco2)cc1 21.2%
COc1cccc(C(=O)OC(C)CN2CCCC2)c1 (configuration not stated) 2.26%
COc1ccc(CCC(=O)N2CCN(S(=O)(=O)c3ccc4ccccc4c3)CC2)cc1 -2.65%
O=C1c2ccccc2C(O)(c2ccccc2)N1C1CC1 (configuration not stated) 18.6%
COc1cc(C(=O)OCCN2CCOCC2)ccc1O 6.52%
COc1cc(C(=O)OCCCN2CCOCC2)ccc1O 5.32%
CCNc1nc(SC(C)C(=O)OC)nc(N2CCOCC2)n1 (configuration not stated) 2.4%
COc1ccc(N2CS(=O)(=O)/C(=C/N(C)C)C2=O)cc1 9.06%
COCCCNC(=S)Nc1ccc2nc3n(c(=O)c2c1)CCCCC3 -4.36%
CCn1c(O)c(C=NC2CCCC2)sc1=S 5.46%
Oc1ccc(C=NC2CCCCC2)c(O)c1 21.7%
CCOC(=O)N1CCC(N2CC34C=CC(O3)C(C(=O)Nc3ccc(F)cc3)C4C2=O)CC1 (configuration not stated) 5.89%
Cc1ccc(N2C(=O)Nc3cc(Cl)c(Cl)cc3N2O)cc1Cl 4.32%
CCN1CCN(CC(=O)Nc2cc(S(=O)(=O)N3CCCCC3)ccc2Cl)CC1 -1.15%
CC(C)(C)n1nnnc1C(c1ccc2ncccc2c1)N1CCC(O)CC1 (configuration not stated) -3.23%
CN(C)N1C(N)=C(C#N)C(c2cccc([N+](=O)[O-])c2)C2=C1CC(C)(C)CC2=O (configuration not stated) -5.57%
COc1ccc(C)c2sc(N(CCCN(C)C)C(=O)c3ccc(S(=O)(=O)N(C)C)cc3)nc12 -2.34%
CCn1c2ccccc2c2cc(NC(=O)c3cccc([N+](=O)[O-])c3C)ccc21 -6.86%
CCn1c2ccccc2c2cc(NC(=O)c3ccc(C)c([N+](=O)[O-])c3)ccc21 8.31%
C=CCCCN(Cc1ccccc1)S(=O)(=O)c1ccccc1Br -1.22%

Source: PubChem BioAssay AID1117319 (Southern Research Institute, 2015)
